Screening data: PubChem BioAssay, NMMLSC
Sampled rows, rich in hits. Any-hit rate of the full collection: about 1.1%.
LAP4 TOR yeast = modulators of LAP4-GFP expression in yeast, primary screen, S. cerevisiae, multiplex flow cytometry, MLPCN library. 3 h; median GFP as percent of DMSO wells. GFP response vs DMSO, % at 10 µM. 320,000 tested, 0.34% active. AID 2023, 2009;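 active = GFP response vs DMSO above a set limit, about the screen mean plus 3 SD, cut at about 150% in these data; inconclusive = under 70 cell events counted for the yeast strain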
CIT2-GFP yeast = modulators of CIT2-GFP expression in yeast, primary screen, S. cerevisiae, GFP fusion, multiplex flow cytometry, MLPCN library | GFP response vs DMSO, % at 10 µM | S. cerevisiae CIT2-GFP strain, 3 h; 100 means same as DMSO wells | 320,000 tested, 0.065% active;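 active = GFP response relative to DMSO above a set limit, near the screen mean plus 3 SD, cut at about 150% in these data; inconclusive = Fewer than 70 cells measured for a yeast strain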;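 also: ratio of well median GFP fluorescence to mean of DMSO wells on the plate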
VLA-4 inh = inhibition in human VLA-4 binding assay, primary screen, VLA-4 allosteric modulator project, MLPCN library, flow cytometry, VLA-4 expressing cells; Integrin alpha-4 (Homo sapiens), P13612; ligand binding flow cytometry; inhibition, % (about 7 µM as worked out from the volumes in the protocol); 330,000 tested, 0.2% active; in the data active = inhibition above about 50%
Target sequence (P13612 whole entry, looked up): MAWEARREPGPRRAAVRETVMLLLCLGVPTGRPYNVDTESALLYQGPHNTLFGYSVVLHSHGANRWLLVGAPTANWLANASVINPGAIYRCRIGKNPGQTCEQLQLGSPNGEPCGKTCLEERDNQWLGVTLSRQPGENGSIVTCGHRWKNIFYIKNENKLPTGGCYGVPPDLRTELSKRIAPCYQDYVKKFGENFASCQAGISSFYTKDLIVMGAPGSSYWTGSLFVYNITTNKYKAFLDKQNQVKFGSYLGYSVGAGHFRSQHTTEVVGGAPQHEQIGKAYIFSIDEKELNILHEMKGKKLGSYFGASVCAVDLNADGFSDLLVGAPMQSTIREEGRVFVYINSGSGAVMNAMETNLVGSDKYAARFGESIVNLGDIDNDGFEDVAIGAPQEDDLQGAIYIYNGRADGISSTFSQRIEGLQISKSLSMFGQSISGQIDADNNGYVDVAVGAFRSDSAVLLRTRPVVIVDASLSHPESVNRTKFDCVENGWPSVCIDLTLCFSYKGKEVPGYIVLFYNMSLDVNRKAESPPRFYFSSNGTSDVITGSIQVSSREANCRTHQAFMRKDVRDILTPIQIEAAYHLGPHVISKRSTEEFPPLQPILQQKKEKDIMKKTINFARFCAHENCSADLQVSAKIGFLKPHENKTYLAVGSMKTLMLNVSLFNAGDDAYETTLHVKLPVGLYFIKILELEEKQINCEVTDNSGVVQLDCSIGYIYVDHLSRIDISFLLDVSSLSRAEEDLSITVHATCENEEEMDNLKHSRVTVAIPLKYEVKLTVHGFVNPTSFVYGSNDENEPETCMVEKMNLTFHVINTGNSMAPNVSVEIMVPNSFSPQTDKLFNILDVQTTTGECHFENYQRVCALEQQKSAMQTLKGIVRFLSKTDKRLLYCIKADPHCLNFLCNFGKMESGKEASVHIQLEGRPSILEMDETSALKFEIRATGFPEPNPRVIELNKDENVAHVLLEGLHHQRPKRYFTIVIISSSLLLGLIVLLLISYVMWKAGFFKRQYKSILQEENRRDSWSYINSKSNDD
MEP2-GFP yeast = modulators of MEP2-GFP levels in yeast, primary screen, S. cerevisiae, multiplex flow cytometry, MLPCN library | S. cerevisiae MEP2-GFP strain, 3 h; 100% = DMSO control level | GFP response vs DMSO, % at 10 µM | 330,000 tested, 0.51% active;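 active = GFP response versus DMSO above a set limit, roughly screen mean plus 3 SD, cut at about 180% in these data; inconclusive = fewer than 70 cells counted for a yeast strain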;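 also: median GFP fluorescence of the barcode-gated MEP2-GFP cells per well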
RPL19A-GFP yeast = RPL19A-GFP expression modulators in yeast, primary screen, cell-based, S. cerevisiae, multiplex flow cytometry, MLPCN; S. cerevisiae RPL19A-GFP strain, 3 h; active compounds read low; percent response vs DMSO, % at 10 µM; 330,000 tested, 0.3% active;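 active = percent response vs DMSO below 50%; inconclusive = fewer than 70 events counted for the yeast strain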;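 also: median channel GFP fluorescence of the barcoded RPL19A-GFP strain; lower means less RPL19A-GFP as with rapamycin TOR inhibition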
AGP1-GFP MLPCN = modulators of AGP1-GFP expression in yeast TOR pathway, primary screen, cell-based, multiplex flow cytometry, S. cerevisiae, MLPCN library. 320,000 tested, 0.02% active. GFP response vs DMSO, % at 10 µM. 3 h; GFP as percent of DMSO wells;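 active = GFP response relative to DMSO above a set limit, near screen average plus 3 SD, cut at about 150% in these data; inconclusive = fewer than 70 cells counted for the yeast strain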;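 also: median GFP channel fluorescence of the gated AGP1 strain per well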
Of the large screens only hits and unclear results are named; the others gave an inactive call; [ ] = remark or other dose.

O=C1OCCC1Sc1nnc(-c2ccco2)o1 (centres undefined)	none
N=c1c(S(=O)(=O)c2ccc(Cl)cc2)cc2c(=O)n3ccccc3nc2n1CCN1CCOCC1	none (no result: CIT2-GFP yeast)
O=C(/C=C/c1ccccc1)Nc1ncn[nH]1	LAP4 TOR yeast 163.0
COc1cccc2sc(N(CCN(C)C)C(=O)/C=C/c3cccs3)nc12	CIT2-GFP yeast inconclusive, MEP2-GFP yeast 193[may fluoresce violet], AGP1-GFP MLPCN inconclusive
Cc1ccc(SSc2cc(C)ccc2N)c(N)c1	none
Cc1nc(Oc2ccccc2)c2oc3ccccc3c2n1	CIT2-GFP yeast inconclusive, MEP2-GFP yeast 430[may fluoresce violet], AGP1-GFP MLPCN inconclusive
Cc1ccc(C(=O)OCC(=O)Nc2ccc3c(c2)OCO3)o1	CIT2-GFP yeast inconclusive, MEP2-GFP yeast 491[may fluoresce violet]
O=C(O)Cc1sc(Nc2ccc(F)cc2)nc1-c1cccs1	LAP4 TOR yeast 194.9
CCN(CC)S(=O)(=O)c1ccc2c(c1)c(=O)c(C(=O)N1CCN(c3ccccn3)CC1)cn2C	CIT2-GFP yeast inconclusive, MEP2-GFP yeast 210.8[may fluoresce violet], AGP1-GFP MLPCN inconclusive
Cc1cc(C)c(S(=O)(=O)N2CCCCC2CCNC(=O)C(=O)NCc2ccco2)c(C)c1 (centres undefined)	none
CCOC(=O)N1CCC(NC(=O)c2cc3c(-c4cccc(OC)c4)nn(C)c3s2)CC1	LAP4 TOR yeast 214
COc1ccc(NC(=O)C2C3C=CC(C3)C2C(=O)NCc2ccco2)c(OC)c1 (centres undefined)	MEP2-GFP yeast 195
O=C(c1ccc2c(c1)OCO2)N1CCCN(C(=O)c2ccc3c(c2)OCO3)CC1	none
COc1cc(/C=N/NC(=O)c2ccc(O)cc2)ccc1OCC(=O)N1CC(C)OC(C)C1 (centres undefined)	none
CCCn1c(=N)c(C#N)cc2c(=O)n3ccccc3nc21	CIT2-GFP yeast inconclusive, MEP2-GFP yeast 298[may fluoresce violet]
COc1ccc(Nc2nc(-c3cccc([N+](=O)[O-])c3)nc3ccccc23)c(OC)c1	none
O=C(COc1ccc(Br)cc1CO)N1CCCc2ccccc21	none
C/C(=N/OC(=O)c1ccc(F)cc1)c1ccc(C)cc1	CIT2-GFP yeast inconclusive, MEP2-GFP yeast 327.4[may fluoresce violet]
N#CC1=C(N)Oc2cc(O)ccc2C1c1cccnc1 (centres undefined)	CIT2-GFP yeast inconclusive, MEP2-GFP yeast 210[may fluoresce violet]
Cc1[nH]c2ccccc2c1CN1CCC(CO)(Cc2ccccc2)CC1	CIT2-GFP yeast inconclusive, RPL19A-GFP yeast 42[may fluoresce violet]
O=C(CSc1ccc(Cl)cc1)Nc1cccc(-c2nc3ccccc3[nH]2)c1	MEP2-GFP yeast 188
O=C(Nc1c2c(nn1-c1ccccc1)CS(=O)C2)c1ccco1 (centres undefined)	LAP4 TOR yeast 168
CC(C)c1cc(NC(=O)C(C)(C)C)cc(C(C)C)c1O	CIT2-GFP yeast inconclusive, MEP2-GFP yeast 202[may fluoresce violet]
CCOCCCn1c(=N)c(S(=O)(=O)c2ccccc2)cc2c(=O)n3cc(C)ccc3nc21	CIT2-GFP yeast inconclusive, MEP2-GFP yeast 176.0[may fluoresce violet]
Cc1cccc(NC(=O)CSc2nnc(C)c(C)n2)c1	none
COc1ccnc(N=CNOCc2ccc(Cl)cc2)c1C#N	CIT2-GFP yeast inconclusive, MEP2-GFP yeast 226[may fluoresce violet], RPL19A-GFP yeast 45[may fluoresce violet]
Nc1c(C(=O)Nc2ccccc2)c2nc3ccccc3nc2n1CCCN1CCOCC1	CIT2-GFP yeast inconclusive, RPL19A-GFP yeast 42[may fluoresce violet], AGP1-GFP MLPCN inconclusive
Cc1nnc(N=c2ssnc2Cl)o1	none
COc1ccc(SC[C@H](Cc2ccccc2)N2CC[C@@H](C(C)(C)C)CCC2=O)cc1	none
Cc1ccc(C(=O)N2CCN(c3ccc(C(F)(F)F)cn3)CC2)o1	none
CCOc1cc2c(cc1/C=C/C(=O)O)OC(C)C2 (centres undefined)	CIT2-GFP yeast inconclusive, MEP2-GFP yeast 607[may fluoresce violet]
CC(C)c1ccc(O)c(NC(=O)c2ncn[nH]2)c1	none
CCCCC1=CC2=CC(=O)C(C)(OC(=O)CC)C(=O)C2=CO1 (centres undefined)	CIT2-GFP yeast inconclusive, MEP2-GFP yeast 260[may fluoresce violet], RPL19A-GFP yeast 35[may fluoresce violet], AGP1-GFP MLPCN inconclusive
COc1ccccc1C(=O)NCCC(=O)N(Cc1ccco1)Cc1cccs1	none
COc1ncnc2c1oc1nc(C)c3c(c12)CC(C)(C)OC3	none
N=c1c(S(=O)(=O)c2ccccc2)cc2c(=O)n3ccccc3nc2n1CCCN1CCOCC1	CIT2-GFP yeast inconclusive, MEP2-GFP yeast 232.9[may fluoresce violet], AGP1-GFP MLPCN inconclusive
O=C(NCC(=O)N1CCOCC1)c1ccc(Cl)cc1	none
Cc1nn(-c2cc(N3CCCC3)ccc2[N+](=O)[O-])c(=O)c2ccccc12	none
O=C(N/N=C/c1ccccc1[N+](=O)[O-])c1ccc2c(c1)OCCO2	CIT2-GFP yeast inconclusive, MEP2-GFP yeast 430[may fluoresce violet], RPL19A-GFP yeast 46[may fluoresce violet]
N=c1c(C(=O)NC2CCCCC2)cc2c(=O)n3ccccc3nc2n1CC1CCCO1 (centres undefined)	LAP4 TOR yeast inconclusive, CIT2-GFP yeast inconclusive, MEP2-GFP yeast inconclusive, RPL19A-GFP yeast 44[may fluoresce violet], AGP1-GFP MLPCN inconclusive
COc1ccc(/C=N/NC(=O)Cn2nc([N+](=O)[O-])cc2C)c(OC)c1OC	CIT2-GFP yeast inconclusive, MEP2-GFP yeast 208[may fluoresce violet], RPL19A-GFP yeast 33[may fluoresce violet], AGP1-GFP MLPCN inconclusive
COc1ccccc1NC(=O)c1nc[nH]c1C(=O)Nc1ccccc1OC	CIT2-GFP yeast inconclusive, MEP2-GFP yeast 558[may fluoresce violet], RPL19A-GFP yeast 42[may fluoresce violet] (no result: AGP1-GFP MLPCN)
O=C(O)CN1C(=O)C2C3C=CC(C3)C2C1=O (centres undefined)	none
O=C(Nc1ccc(Cl)c(Cl)c1)N(CCCN1CCOCC1)Cc1cccnc1	CIT2-GFP yeast inconclusive, MEP2-GFP yeast 180[may fluoresce violet], RPL19A-GFP yeast 50[may fluoresce violet]
CC(NC(=O)c1cc2c(=O)n3ccccc3nc2n(CC2CCCO2)c1=N)c1ccccc1 (centres undefined)	CIT2-GFP yeast inconclusive, MEP2-GFP yeast 207[may fluoresce violet], RPL19A-GFP yeast 29[may fluoresce violet], AGP1-GFP MLPCN inconclusive
Clc1ccc(Oc2ncnc3oc(-c4ccccc4)cc23)cc1	none
Cc1oc(-c2ccc(Cl)cc2)nc1CN1CCC(C(=O)NCCCN2CCCC(C)C2)CC1 (centres undefined)	none
CCCCN(c1nc2ccccc2nc1Cl)S(=O)(=O)c1ccc(C)cc1	none
CC(=O)N1c2ccc(F)c(F)c2C[C@H]1C	none
Cc1nc2ncnn2c(C)c1CCC(=O)NCCCN1CCN(c2cccc(Cl)c2)CC1	CIT2-GFP yeast inconclusive, MEP2-GFP yeast 179.8[may fluoresce violet], RPL19A-GFP yeast 24.0[may fluoresce violet], AGP1-GFP MLPCN inconclusive
CCCCC(=O)NNC(=S)NC(=O)c1ccc([N+](=O)[O-])cc1	none
